PubChem BioAssay AID1851 (National Center for Advancing Translational Sciences (NCATS), 2009)
Screen size: about 16,000 compounds; about 4,000 (25%) were called active. About 26% were inconclusive and are not listed. Only a sample is shown. A number with no mark means an inactive call. Calls come from the whole dose curve; as a rule, active = well fitted curve in the direction sought with a large enough effect; inconclusive = small, poorly fitted or top-dose-only effect, or effect the other way; inactive = no such curve, though single readings can be large or run the other way.

These molecules were tested against Cytochrome P450 2C9 (Homo sapiens) (UniProt P11712) (assay: Cytochrome panel assay with activity outcomes). Conditions: recombinant CYP, pro-luciferin dealkylation, luminescence, p450-cyp2c9; series mostly up to 57.1 µM; activity, negative = inhibition: at the top concentration.
% is set by controls: 0 for no effect and ±100 for the full control effect.

Cytochrome P450 2C9 (Homo sapiens), sequence (P11712 whole entry, looked up): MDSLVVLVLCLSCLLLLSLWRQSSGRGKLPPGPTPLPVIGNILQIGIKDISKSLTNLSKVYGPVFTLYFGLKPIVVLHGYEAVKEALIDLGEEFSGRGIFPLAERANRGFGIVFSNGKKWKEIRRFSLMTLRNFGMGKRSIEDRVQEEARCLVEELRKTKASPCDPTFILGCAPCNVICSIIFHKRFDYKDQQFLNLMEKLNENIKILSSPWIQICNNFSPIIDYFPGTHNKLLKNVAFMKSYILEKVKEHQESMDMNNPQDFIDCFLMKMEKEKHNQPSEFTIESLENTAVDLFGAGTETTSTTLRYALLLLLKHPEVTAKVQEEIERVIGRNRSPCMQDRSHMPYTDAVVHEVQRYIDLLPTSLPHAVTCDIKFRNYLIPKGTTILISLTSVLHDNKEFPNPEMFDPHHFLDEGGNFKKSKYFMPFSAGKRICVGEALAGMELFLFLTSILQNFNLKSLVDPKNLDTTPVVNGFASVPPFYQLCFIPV

SMILES	activity, negative = inhibition	AC50
CCCc1cc2c(n1Cc1ccc(OC)cc1)C(C)C1CN(C(=O)c3ccccc3)C(C)(C(=O)OC)C21 (configuration not stated)		12.6 µM (active)
CN1CC[C@@]2(CCCN(C(=O)c3cccc(F)c3)C2)C1	4.92%	
O=C(Nc1ccccc1)OC[C@H](CN1CCCCC1)OC(=O)Nc1ccccc1	-19.8% [at 25.6 µM]	
COCC(=O)N1CCN(c2ccc([N+](=O)[O-])cc2)CC1	11.2%	
COC(=O)[C@H](C)NC(=O)[C@@H](C)CO	10.7% [at 11.4 µM]	
O=c1oc(-c2ccco2)nc2c1cnn2-c1ccccc1		12.6 µM (active)
CS(=O)(=O)N1CCC2(CCCN(c3ccccn3)C2)CC1	-16.9%	
Cc1nc2cnc(Nc3ccccc3)nc2n(CCc2ccccc2)c1=O	-14.1%	
COc1ccccc1-c1nc(NC2CC2)c2ccccc2n1	5.77% [at 2.29 µM]	
Cc1ccc(C(=O)C(OC(=O)CN2C(=O)c3ccccc3C2=O)c2ccccc2)cc1 (configuration not stated)	-20.4%	
COC(=O)c1cc(C#N)c(Oc2ccc(OC)cc2)nc1C		14.1 µM (active)
O=C(NCCCN1CCCCCC1)[C@@H](c1ccccc1)C1CCCCC1	6.43%	
CCCC(=O)Nc1nc(C(=O)OCC)cs1	-26.8%	
C[C@@]12C[C@H](O)[C@@H]3[C@H](CCC4=CC(=O)CC[C@]43C)[C@H]1CC[C@@H]2c1csc(N)n1	0.854% [at 11.4 µM]	
CCOC(=O)c1cccc2c1-c1ccccc1/C2=N/O		8.91 µM (active)
CCCCS(=O)(=O)NC1=NCN(Cc2ccco2)CN1	-14.9%	
COCCNc1cc(-c2ccccc2C(F)(F)F)ncn1	6.38% [at 2.29 µM]	
COc1ncnc(NS(=O)(=O)c2ccc(N)cc2)c1OC	45.6% [at 25.6 µM]	
CO[C@H]1COC(=O)[C@@H](C)COC(=O)[C@@H](Cc2ccccc2)NC(=O)C/C=C\[C@H]1C	5.22% [at 11.4 µM]	
CCNC(=S)NNC(=O)Cc1ccccc1	-11.7%	
Cc1noc(C)c1-c1nc(NCCN2CCOCC2)c2ccccc2n1	1.01% [at 2.29 µM]	
NC(N)=[N+]1CCc2ccccc2C1	20.3%	
COCCn1c(=O)c(-c2cccs2)nc2cnc(N3CCN(C)CC3)nc21	-17.1%	

SMILES	activity, negative = inhibition	AC50
O=C(CSc1nc2ccccc2[nH]1)NCCN1CCCCC1	-28.8%	
C(=N\N1CCN(C2c3ccccc3-c3ccccc32)CC1)/c1cccnc1		0.2 µM (active)
Cc1ccc(C)c(-c2nn(-c3cc(N4CCN(CCO)CC4)ccc3[N+](=O)[O-])c(=O)c3ccccc23)c1		12.6 µM (active)
CC(C)c1ccc(N2C(=O)CC(Sc3nc4ccccc4o3)C2=O)cc1 (configuration not stated)		2.24 µM (active)
CN1CCc2cc(NC(=O)Nc3cccnc3)ccc21	-16.7%	
CCOC(=S)SCC(=O)O	4.25% [at 11.4 µM]	
Nc1nc(Cl)nc2c1ncn2[C@@H]1O[C@@H](CO)[C@@H](O)[C@H]1O	-24.4%	
Cn1c(-c2sc(=S)n(-c3ccccc3)c2N)nc2ccccc21		2.51 µM (active)
COc1ccc(/C(O)=C2/C(=O)C(=O)N(CCCC(=O)O)C2c2ccc(OC)cc2)cc1 (configuration not stated)	-15.5%	
C[n+]1cc2c3c(ccc2c2ccc4cc5c(cc4c21)OCO5)OCO3	-18.7%	
CCc1nnc(NC(=O)CCC(=O)N2CCN(c3ccccn3)CC2)s1	-20.4%	
O=C(NC(NC(=S)Nc1cc(Cl)ccc1Cl)C(Cl)(Cl)Cl)c1ccco1 (configuration not stated)		0.0447 µM (active)
O=[N+]([O-])c1ccccc1N/N=C/c1c[nH]c2ccccc12		7.94 µM (active)
Nc1ccc(C(=O)C[C@H](N)C(=O)O)cc1O	-13.6% [at 11.4 µM]	
CCOC(=O)CSc1ncc(OC)c(Sc2ccc(Cl)cc2)n1		0.891 µM (active)
O=C(O)[C@@H]1CS[C@@]2(CCCN(Cc3ccccc3)C2)N1	15.9% [at 11.4 µM]	
CCOc1ccc(CN(C(=O)c2oc3ccccc3c2C)C2CCS(=O)(=O)C2)cc1 (configuration not stated)		8.91 µM (active)
S=C(S)NCCN1CCNCC1	-16.5% [at 11.4 µM]	
COc1ccc(C[C@@H]2C(=O)N[C@H](C)C(=O)N(C)[C@@H]3Cc4ccc(cc4)Oc4cc(ccc4O)C[C@H](C(=O)N[C@@H](C)C(=O)N[C@H](C)C(=O)N2C)N(C)C3=O)cc1	3.77% [at 11.4 µM]	
C=CCNc1nc(-c2ccc(Cl)cc2)cs1		22.4 µM (active)
Fc1ccc(Cn2c(SCc3ccc(F)c(C(F)(F)F)c3)nnc2C(F)(F)F)cc1		7.08 µM (active)
C#C[C@H](N)CCC(=O)O	13.6%	
C/C(=N\N1CCN(C2c3ccccc3-c3ccccc32)CC1)c1cccnc1		0.562 µM (active)

SMILES	activity, negative = inhibition	AC50
CCn1c(SCC(=O)N/N=C/C=C\c2ccccc2[N+](=O)[O-])nnc1-c1ccccc1	19.5%	
Nc1nc(SCc2ccc([N+](=O)[O-])cc2)c2ncn([C@@H]3O[C@@H](CO)[C@@H](O)[C@H]3O)c2n1	13.2%	
Nc1ccc(N2C(=O)c3ccccc3C2=O)c(Cl)c1	12.8%	
COc1ccc(NC(=O)N2CCCC3(CCN(C(=O)c4csnn4)CC3)C2)cc1	5.13%	
COc1ccc(-n2c(=O)c(-c3ccccc3)nc3cnc(N4CCOCC4)nc32)cc1	-1.43%	
COc1ccc(CNc2ccnc(-c3ccccc3C(F)(F)F)n2)c(OC)c1	3.78% [at 2.29 µM]	
CCCCCn1c(CN2CCN(c3cc(Cl)ccc3C)CC2)nc2c1c(=O)[nH]c(=O)n2C		3.55 µM (active)
CCOC(=O)N1N=C(c2ccccc2)CC1(O)C(F)(F)F (configuration not stated)		10 µM (active)
NC(N)=NC(N)=Nc1ccccc1	-22.3%	
CC(C)NC[C@@H](O)c1ccc(O)c2ncccc12	11% [at 11.4 µM]	
C=CC1=C(C(=O)O)N2C(=O)[C@@H](NC(=O)/C(=N\OCC(=O)O)c3csc(N)n3)[C@@H]2SC1	6.6% [at 25.6 µM]	
O=C(O)CSCCc1ccccc1	29.1% [at 11.4 µM]	
COc1ccccc1-c1cc(Nc2ccn[nH]2)ncn1	-3.07% [at 2.29 µM]	
CCNc1ncc2nc(C)c(=O)n(C[C@H]3CCCO3)c2n1	12.2%	
CC(/C=N\NC(=O)Cn1c(C)nc2ccccc21)=C\c1ccccc1		2.82 µM (active)
COC(=O)[C@H](C)[C@H]1C[C@]1(C)[C@H](NC(=O)OCc1ccccc1)c1ccccc1		2 µM (active)
CO[C@@H]1COC(=O)[C@@H](CCSC)NC(=O)C/C=C\[C@@H](C)COC(=O)CCC[C@H]1C	-5.5% [at 11.4 µM]	
Oc1ccc(Cc2cc(Cl)cc(Cl)c2O)cc1Cl		0.2 µM (active)
O=C(NCc1ccccc1Cl)c1ccc2c(=O)n(CCCN3CCCC3=O)c(=S)[nH]c2c1		8.91 µM (active)
Cc1cc(OCc2nc(N)nc(N)c2-c2ccc(Cl)c(Cl)c2)ccc1[N+](=O)[O-]		1.58 µM (active)
COc1cc(/C=C2/C(=N)N3OC(C)=CC3=NC2=O)ccc1OCCOc1ccc(C)cc1	-13.9%	
CS(=O)(=O)N1CCC2(CC1)CN(C(=O)Nc1ccccc1)C2	8.74%	
CC(=O)Nc1ccc(S(=O)(=O)NC(CC(=O)NCCCN2CCOCC2)C(C)C)cc1 (configuration not stated)	-20.4%	

SMILES	activity, negative = inhibition	AC50
Cc1[nH]n(C(C)(C)C)c(=O)c1Sc1ccc(Cl)cc1		12.6 µM (active)
COC(=O)C/C=C\[C@@H](C)[C@@H](/C=N\OC[C@@H]1O[C@H](c2ccccc2)C=C[C@@H]1Oc1ccc(OC)cc1)NS(=O)(=O)c1ccc(C)cc1		1.26 µM (active)
CNCCC=C1c2ccccc2C=Cc2ccccc21		inactive
COc1cccc(C2C3(C#N)C(N)=NC(OC)(OC)C23C#N)c1 (configuration not stated)	1.33%	
CN(Cc1ccco1)c1cc(-c2cccc(NS(C)(=O)=O)c2)ncn1	-0.0487% [at 2.29 µM]	
COc1ccc2nccc(C(=O)O)c2c1	4.55% [at 25.6 µM]	
COc1ccccc1C(=O)NCCn1cc(SCC(=O)Nc2nnc(C)s2)c2ccccc21		2.24 µM (active)
COc1ccc(-n2c(=O)cnc3cnc(N(C)C)nc32)cc1	-5.06%	
CN1CCN(c2ncc3nc(-c4ccccc4)c(=O)n(Cc4ccc(F)cc4)c3n2)CC1	-26.1%	
NC(N)=NC(=O)c1nc(Cl)c(N2CCCCCC2)nc1N	-10.5%	
COc1ccc(-n2c(=O)c(-c3cccc(C#N)c3)nc3cnc(N4CCNCC4)nc32)cc1	-21%	
c1ccc2c(c1)CCCc1cc(NCCN3CCOCC3)nnc1-2	8.78% [at 25.6 µM]	
C=C[C@@]1(C)CC(=O)[C@@]2(O)[C@@]3(C)[C@H](O)CCC(C)(C)[C@@H]3[C@H](O)[C@H](OC(C)=O)[C@]2(C)O1	-5.47%	
O=C(O)CN(CCOCCOCCN(CC(=O)O)CC(=O)O)CC(=O)O	6.97%	
COC(=O)[C@H](CCSC)NC(=O)C/C=C\[C@@H](C)[C@@H](CO)OC	-1.66% [at 11.4 µM]	
C[N+](C)(C)CCCCCC[N+](C)(C)C	10.1%	
Cc1cc(C)cc(C(=O)N(C)[C@H](Cc2ccc(-c3ccccc3)cc2)C(=O)N[C@@H](Cc2c[nH]c3ccccc23)C(=O)O)c1	-24.1%	
CCOC(=O)c1cc2c(C)n(-c3ccc(C)cc3)c(C)c2ccc1=O		14.1 µM (active)
CCCCc1cc2ccccc2c(OCCN(C)C)n1	-4.88% [at 25.6 µM]	
COc1cccc(-c2cc(C(=O)N/N=C/c3ccc(OC)c(COC(C)=O)c3)c3ccccc3n2)c1		0.398 µM (active)
FC(F)(F)c1cc(-c2ccco2)nc(NCc2cccs2)n1		3.55 µM (active)
CCC[C@H](Sc1nc(N)nc2nc[nH]c12)C(=O)O	-1.85% [at 11.4 µM]	
CC(=O)Nc1sc2c(c1C(N)=O)CCCC2	-29.9%	
